# Biological target: GPS1
# Experiment: pooled miR-30 sensor sort-seq; sequence = guide strand
# Settings: shRNA
row,Sequence,sensor-assay potency score (higher = more potent)
1,TTGCTGTGTGAGTCCACACGGG,-0.414
2,TAGCACTTGAGGGCGTTGCTGA,-0.484
3,AACAACTTGAAGGAGCTGCTGG,-0.415
4,TTCATCTCGTCCAGCATCTTGA,-0.805
5,TTGTAGTTCTTCAGGTCTGTGT,-0.35
6,TTGCGCTGCAGCTCCTGCCGGT,-0.804
7,TTGAAGGCTGCCGCCATCCTAT,-1.18
8,AAGAACAACTTGAAGGAGCTGC,0.981
9,TCCAGCTCCAAGAACAACTTGA,-0.994
10,TACTGTTCCAGATCCAGGCTGG,0.176

# Biological target: GPT2
# Experiment: as above
# Settings: shRNA
row,Sequence,sensor-assay potency score (higher = more potent)
1,TCATGCAGTAGAACATGTCTGG,0.355
2,TAACAGATTCAGAGAACCCTGG,0.0686
3,TTCAGGATCGTAGAAATGCCGT,-0.741
4,TCTGTAACCACACTCGCCCATG,-1.08
5,TTGATCACCTCCATGTAGCCTC,0.135
6,TTAGCATCTTCTGGGAAGCTGG,-0.879
7,TTTCACCTTCTGCAGCACCGTT,-1.46
8,TTGGTTAAACAGGTCTTCCGTC,0.251
9,TACAGCACCTTCTTGAAGGAGT,-0.472
10,TTCACCTTCTGCAGCACCGTTT,-0.638
11,TTGGCAGGAATGAAGATCCGAG,-0.485

# Reference: the OligoGym collection
